Reference: PubChem BioAssay
The source made the active and inactive calls.

Tests used:
[1] = E. coli DRC41 culture turbidity changes, primary screen, E. coli filamentation inducer project, strain DRC41, OD650, 48 h (AID 1152);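 also: E. coli MC1000 strain DRC41 lacking acrAB efflux pump and sulA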; conditions: E. coli DRC41 (acrAB sulA), higher = more signal, called active from +8 up or from −8 down
[2] = small-molecule binders of probe aLefty1, primary screen, biochemical, small-molecule microarray, 635/667 nm fluorescence (AID 1153); conditions: higher = more signal;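 also: score merges spot fluorescence with signal-to-noise ratio from the scanned slide images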
[3] = PSAC antagonists in infected red cells, primary screen, cell-based, P. falciparum Indochina, OD700, 1 h (AID 1154); conditions: P. falciparum Indochina infected RBC osmotic lysis, higher = more signal, called active from +8 up or from −8 down
[4] = PSAC antagonists in infected red cells, primary screen, cell-based, P. falciparum Indochina, OD700, 2 h (AID 1155);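 also: lysis reports solute entry through the parasite surface anion channel PSAC; channel blockers reduce lysis of infected cells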; conditions: P. falciparum Indochina infected erythrocytes, osmotic lysis OD700; higher = more signal, called active from +8 up or from −8 down
[5] = osmotic lysis modulators in infected erythrocytes, primary screen, PSAC antagonist project, cell-based, P. falciparum Indochina, OD700, 3 h (AID 1156); conditions: higher = more signal, called active from +8 up or from −8 down
[6] = PSAC antagonists in infected red cells, primary screen, cell-based, P. falciparum Indochina, OD700, 18 h (AID 1157); conditions: P. falciparum Indochina infected erythrocytes, osmotic lysis OD700, 18 h; higher = more signal, called active from +8 up or from −8 down
[7] = modulators of S6 phosphorylation in cells, primary screen, cell-based, A549, cytoblot, luminescence, serum-stimulated (AID 1158); conditions: A549 phospho-S6 cytoblot, 5 h, higher = more signal;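 also: serum-stimulated A549 lung adenocarcinoma cells; signal is phosphorylated S6 detected by cytoblot immunostaining with HRP secondary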
[8] = target: NADPH oxidase 2 (Homo sapiens) (UniProt P04839); experiment: NOX2-dependent H2O2 signal modulators, primary screen, NOX inhibitor project, cell-based, HEK293-NOX2, PMA-stimulated, Amplex Red fluorescence (AID 1159); conditions: 45 min, higher = more signal, called active from +8 up or from −8 down; also: test concentration not given here
Chain of NADPH oxidase 2 (Homo sapiens) (P04839 whole entry, looked up): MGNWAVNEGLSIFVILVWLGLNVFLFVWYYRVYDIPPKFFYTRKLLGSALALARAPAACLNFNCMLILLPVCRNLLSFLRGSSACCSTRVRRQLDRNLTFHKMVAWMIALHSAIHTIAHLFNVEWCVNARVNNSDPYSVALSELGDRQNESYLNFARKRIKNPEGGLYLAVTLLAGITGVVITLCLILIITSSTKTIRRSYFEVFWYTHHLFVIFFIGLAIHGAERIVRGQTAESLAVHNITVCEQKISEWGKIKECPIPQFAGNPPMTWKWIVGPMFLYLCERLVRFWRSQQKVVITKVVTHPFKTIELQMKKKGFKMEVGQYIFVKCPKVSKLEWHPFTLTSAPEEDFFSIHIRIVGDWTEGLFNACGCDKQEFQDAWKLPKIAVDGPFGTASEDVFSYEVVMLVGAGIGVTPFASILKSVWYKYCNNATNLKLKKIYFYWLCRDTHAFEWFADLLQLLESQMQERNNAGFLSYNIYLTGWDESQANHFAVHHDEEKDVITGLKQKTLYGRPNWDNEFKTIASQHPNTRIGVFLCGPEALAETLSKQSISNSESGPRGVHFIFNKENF

[9] = target: NADPH oxidase 4 (Homo sapiens) (UniProt Q9NPH5); experiment: NOX4-dependent H2O2 signal modulators, primary screen, NOX inhibitor project, cell-based, HEK293-NOX4, tetracycline-induced, Amplex Red fluorescence (AID 1160); conditions: 45 min, higher = more signal, called active from +8 up or from −8 down
Chain of NADPH oxidase 4 (Homo sapiens) (Q9NPH5 whole entry, looked up): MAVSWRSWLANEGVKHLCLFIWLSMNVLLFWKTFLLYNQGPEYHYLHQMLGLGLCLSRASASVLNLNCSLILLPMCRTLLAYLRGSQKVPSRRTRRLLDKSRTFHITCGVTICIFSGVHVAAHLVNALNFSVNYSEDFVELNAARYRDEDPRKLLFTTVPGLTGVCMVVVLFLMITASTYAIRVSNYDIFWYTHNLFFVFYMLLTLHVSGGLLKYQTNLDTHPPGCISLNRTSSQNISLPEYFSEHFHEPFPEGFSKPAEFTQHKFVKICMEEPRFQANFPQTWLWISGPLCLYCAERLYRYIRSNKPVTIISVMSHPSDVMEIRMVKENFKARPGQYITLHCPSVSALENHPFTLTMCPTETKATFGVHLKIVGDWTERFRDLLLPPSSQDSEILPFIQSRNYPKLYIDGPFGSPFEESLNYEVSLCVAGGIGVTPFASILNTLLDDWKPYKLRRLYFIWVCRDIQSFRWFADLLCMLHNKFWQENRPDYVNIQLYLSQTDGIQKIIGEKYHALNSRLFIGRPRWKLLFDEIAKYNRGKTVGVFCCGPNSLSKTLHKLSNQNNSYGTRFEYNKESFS

[10] = target: NADPH oxidase 5 (Homo sapiens) (UniProt Q96PH1); experiment: NOX5-dependent H2O2 signal modulators, primary screen, NOX inhibitor project, cell-based, HEK293-NOX5, Amplex Red fluorescence (AID 1161); conditions: HEK293-NOX5, ionomycin, 45 min, higher = more signal
Chain of NADPH oxidase 5 (Homo sapiens) (Q96PH1 whole entry, looked up): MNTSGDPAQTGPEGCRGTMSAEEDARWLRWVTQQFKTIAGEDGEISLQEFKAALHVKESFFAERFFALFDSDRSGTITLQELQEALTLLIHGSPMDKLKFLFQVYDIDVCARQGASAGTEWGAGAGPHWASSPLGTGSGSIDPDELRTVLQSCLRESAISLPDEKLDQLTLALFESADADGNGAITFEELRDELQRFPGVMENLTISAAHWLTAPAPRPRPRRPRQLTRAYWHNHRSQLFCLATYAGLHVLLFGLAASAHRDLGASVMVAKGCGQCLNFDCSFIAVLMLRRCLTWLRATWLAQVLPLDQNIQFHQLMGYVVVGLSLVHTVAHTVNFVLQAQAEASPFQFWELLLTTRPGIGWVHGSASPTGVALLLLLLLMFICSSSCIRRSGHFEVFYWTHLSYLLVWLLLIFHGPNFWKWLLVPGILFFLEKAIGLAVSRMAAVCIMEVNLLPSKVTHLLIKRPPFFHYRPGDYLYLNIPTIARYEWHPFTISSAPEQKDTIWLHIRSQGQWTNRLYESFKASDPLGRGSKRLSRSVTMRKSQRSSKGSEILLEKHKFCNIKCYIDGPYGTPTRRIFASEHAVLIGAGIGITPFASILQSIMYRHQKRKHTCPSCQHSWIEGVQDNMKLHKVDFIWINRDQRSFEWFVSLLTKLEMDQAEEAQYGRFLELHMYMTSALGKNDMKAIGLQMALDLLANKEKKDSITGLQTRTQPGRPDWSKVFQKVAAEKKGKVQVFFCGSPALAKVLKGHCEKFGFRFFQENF

| Structure (SMILES) | z-score [1] | composite z-score [2] | z-score [3] | z-score [4] | z-score [5] | z-score [6] | z-score [7] | z-score [8] | z-score [9] | z-score [10] |
| --- | --- | --- | --- | --- | --- | --- | --- | --- | --- | --- |
| COC(=O)CC=C[C@H](C)[C@@H](OCc1ccccc1Br)C(C)C | 0.358 (inactive) | -0.149 | 0.644 (inactive) | 0.673 (inactive) | 1.01 (inactive) | 0.589 (inactive) | 0.104 | 1.04 (inactive) | 0.478 (inactive) | 0.457 |
| CCc1cccc(NC(=O)O[C@H]2[C@H](OC(=O)Nc3ccc4c(c3)OCO4)[C@@H](OC(=O)Nc3ccc4c(c3)OCO4)[C@@H](OC)O[C@@H]2CO)c1 | 0.861 (inactive) | 1.01 | 7.56 (inactive) | 1.22 (inactive) | 1.37 (inactive) | 0.495 (inactive) | 0.19 | -3.12 (inactive) | -0.812 (inactive) | -1.87 |
| Cc1ccc(C2CC=C(C(=O)O)CN2S(=O)(=O)c2ccc(C)cc2)cc1 (stereo not given) | -1.29 (inactive) | -0.0294 | 1.26 (inactive) | 0.838 (inactive) | 0.927 (inactive) | 0.98 (inactive) | -0.51 | -0.446 (inactive) | -1.44 (inactive) | 0.321 |
| C=C(/C(=C/C[C@H](OC(C)=O)c1ccc(OCCO)cc1)c1cnc2ccccc2c1)C(C)C | 1.02 (inactive) | -0.314 | 12.8 (active) | 1.64 (inactive) | 1.56 (inactive) | 0.749 (inactive) | 0.268 | -2.21 (inactive) | -0.569 (inactive) | -1.8 |
| CN1C(=O)[C@@]2(CCC(=O)OC(C)(C)C)N=C(c3ccc(OCCCO)cc3)O[C@H]2c2ccccc21 | 1.02 (inactive) | 0.0959 | 30.8 (active) | 26.6 (active) | 1.7 (inactive) | 1.11 (inactive) | 1.09 | -2.05 (inactive) | 0.112 (inactive) | -1.43 |
| COc1ccc(-c2nc3c(c4c2C[C@H](C)OC4)CN(CCC(C)C)CC3)cc1 | 0.498 (inactive) | 0.0687 | 1.78 (inactive) | 0.673 (inactive) | 0.511 (inactive) | 0.123 (inactive) | -0.0895 | -0.112 (inactive) | 0.239 (inactive) | 0.684 |
| O=C1C[C@]2(c3ccc([N+](=O)[O-])cc3)C(=O)N(CCN3CCOCC3)c3cc(CO)ccc3[C@H]2N1CC12CC3CC(CC(C3)C1)C2 | 0.319 (inactive) | 0.056 | 1.4 (inactive) | -0.103 (inactive) | 1.68 (inactive) | 0.45 (inactive) | 0.349 | 0.194 (inactive) | -1.09 (inactive) | -2.03 |
| CCCC=C(CCC)[C@@H](NC(=O)c1ccc(-c2ccccc2)cc1)c1ccc(C(=O)OC)cc1 | -1.23 (inactive) | 0.547 | 0.626 (inactive) | 0.453 (inactive) | -0.104 (inactive) | 0.987 (inactive) | 0.692 | -0.0895 (inactive) | 1.13 (inactive) | 1.81 |
| CCCNC(=O)OC[C@H]1O[C@H](CCON=CC[C@@H]2C=C[C@H](OC(C)=O)[C@@H](COC(C)=O)O2)C=C[C@@H]1Oc1ccc(OC)cc1 | -0.413 (inactive) | -0.145 | 1.6 (inactive) | 0.405 (inactive) | 0.126 (inactive) | 0.392 (inactive) | -0.397 | -1.02 (inactive) | 0.143 (inactive) | -1.07 |
| C=CCC(OC(C)=O)[C@@H]1[C@@H](N(Cc2cc3ccccc3o2)C(=O)Cc2ccc(F)cc2)c2cc(OCCCO)ccc2N1C(=O)Cc1ccc(OC)cc1 (stereo not given in full) | -0.778 (inactive) | -0.06 | 1.05 (inactive) | 0.172 (inactive) | -0.67 (inactive) | -0.133 (inactive) | -0.597 | 0.2 (inactive) | 0.727 (inactive) | -0.743 |
| CC(C)(C)OC(=O)CC[C@]1(C(=O)NCc2ccccc2)N=C(c2ccc(OCCCO)cc2)O[C@H]1c1ccccc1 | 0.185 (inactive) | 1.18 | 14.6 (active) | 1.79 (inactive) | 1.14 (inactive) | 0.887 (inactive) | -0.009 | -2.22 (inactive) | -0.583 (inactive) | -1.81 |
| O=C(NN=C1C[C@@H](O)[C@@H](O)[C@@H]2[C@@H]3C(=O)N(c4cccc(Oc5ccccc5)c4)C(=O)[C@@H]3CC[C@H]12)OCc1ccccc1 | -0.155 (inactive) | 0.0406 | 2.26 (inactive) | 1.1 (inactive) | 2.32 (inactive) | 0.527 (inactive) | -0.738 | 1.25 (inactive) | 0.056 (inactive) | 0.825 |
| CC(C)CON=C1C[C@@H](O)[C@@H](O)[C@@H]2[C@@H]3C(=O)N(Cc4ccccc4)C(=O)[C@@H]3CC[C@@H]12 | 0.102 (inactive) | 0.148 | 0.252 (inactive) | 0.227 (inactive) | 0.65 (inactive) | -0.0378 (inactive) | 0.524 | 1.39 (inactive) | 0.387 (inactive) | -0.0393 |
| COC(=O)C1(C)C=C2C(=C(c3ccccc3)C(=O)C2C)CN1 (stereo not given) | -1.47 (inactive) | 0.22 | 0.585 (inactive) | 0.196 (inactive) | 0.745 (inactive) | 0.543 (inactive) | -0.387 | 0.512 (inactive) | -2.49 (inactive) | -2.34 |
| CC(CCC(=O)OC[C@H]1O[C@H](C#Cc2ccccc2)C=C[C@@H]1Oc1ccc(C)cc1)=NOC[C@@H](O)[C@H]1O[C@@H]2OC(C)(C)O[C@@H]2[C@H]1O | 0.715 (inactive) | -0.193 | 14.2 (active) | 1.9 (inactive) | 0.0766 (inactive) | 1.05 (inactive) | 0.078 | -1.55 (inactive) | -0.00198 (inactive) | -1.2 |
| CC(CCC(=O)OC[C@H]1O[C@H](C#Cc2ccccc2)C=C[C@@H]1Oc1ccc(C)cc1)=NO[C@@H](C)c1cn([C@H](CO)Cc2ccccc2)nn1 | -0.913 (inactive) | -0.247 | 10.5 (active) | 0.542 (inactive) | 1.78 (inactive) | -1.05 (inactive) | 0.672 | -1.54 (inactive) | -0.298 (inactive) | -0.428 |
| CC(C)=CCCC(C)=CCON=C1C[C@@H](O)[C@@H](O)[C@@H]2[C@@H]3C(=O)N(C[C@@H]4CCCO4)C(=O)[C@@H]3CC[C@@H]12 | 0.381 (inactive) | 0.0371 | 1.53 (inactive) | 0.767 (inactive) | 0.369 (inactive) | 0.549 (inactive) | -0.622 | 0.752 (inactive) | 0.604 (inactive) | 0.0838 |
| COC(=O)[C@H](C)NC(=O)[C@@H](C)CO | -0.534 (inactive) | 0.138 | 0.295 (inactive) | 0.451 (inactive) | 0.372 (inactive) | 0.665 (inactive) | 0.656 | -0.371 (inactive) | -0.71 (inactive) | 0.468 |
| CC1CC/C=C\[C@H]2OC34C=CCN(C(C)C)C(=O)[C@H]3N(CCCO)C(=O)[C@@H]4C2C(=O)O1 (stereo not given in full) | 0.658 (inactive) | -0.0536 | 0.0261 (inactive) | -0.0331 (inactive) | -0.0769 (inactive) | -0.207 (inactive) | -0.251 | 1.57 (inactive) | 0.213 (inactive) | 2.02 |
| CC1(C)OCC(C(O)C2=CCCCC2=O)CO1 (stereo not given) | -3.47 (inactive) | 0.138 | 0.0704 (inactive) | 0.137 (inactive) | 0.864 (inactive) | 0.348 (inactive) | 0.315 | 0.362 (inactive) | -0.247 (inactive) | 1.07 |
| CO[C@@H]1COC(=O)CC=C[C@@H](C)[C@@H]2C=C[C@H](O)[C@@H](COC(=O)CCC[C@H]1C)O2 | -0.457 (inactive) | 0.425 | -0.977 (inactive) | -1.66 (inactive) | -0.184 (inactive) | -2.26 (inactive) | 0.49 | -0.521 (inactive) | 0.319 (inactive) | 0.312 |
| C=C(/C(=C/C[C@@H](OC(=O)c1ccncc1)c1ccc(OCCO)cc1)c1cnc2ccccc2c1)C(C)C | 1.13 (inactive) | -0.0199 | 12.8 (active) | 4.25 (inactive) | -1.77 (inactive) | -0.0139 (inactive) | 0.13 | -2.73 (inactive) | -0.648 (inactive) | -3.24 |
| COc1ccc(O[C@@H]2[C@H](O)CO[C@H]2C=CC#Cc2ccccc2)cc1 | -0.939 (inactive) | -0.147 | 2.74 (inactive) | 0.488 (inactive) | 0.356 (inactive) | 0.0508 (inactive) | -0.367 | 0.0749 (inactive) | 1.23 (inactive) | 1.46 |
